Experimental data from PubChem BioAssay AID588342 (National Center for Advancing Translational Sciences (NCATS), 2011).
Among all 360,000 compounds or so, about 25,000 (6.9%) were called active. Not shown: some 9% with an inconclusive outcome. Only a selection was taken, and actives are over-represented in it overall. Unmarked numbers belong to inactive results. Calls come from the whole dose curve; as a rule, active = well fitted inhibition curve with a large enough effect; inconclusive = small, poorly fitted or top-dose-only effect; inactive = flat fitted curve, though single readings scatter.

target: Luciferin 4-monooxygenase (Photinus pyralis) (UniProt P08659); assay: qHTS profiling assay for firefly luciferase inhibitor/activator using purifed enzyme and Km concentrations of substrates (counterscreen for miR-21 project); settings: purified FLuc, luminescence inhibition; series mostly up to 57.5 µM; activity change, negative = inhibition: at the top concentration; note: nearly all actives have a fitted effect of over 55% in size;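 for activity change, negative = inhibition: plate controls were vehicle for no effect and reference inhibitor for full effect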
Sequence (P08659 whole entry, looked up): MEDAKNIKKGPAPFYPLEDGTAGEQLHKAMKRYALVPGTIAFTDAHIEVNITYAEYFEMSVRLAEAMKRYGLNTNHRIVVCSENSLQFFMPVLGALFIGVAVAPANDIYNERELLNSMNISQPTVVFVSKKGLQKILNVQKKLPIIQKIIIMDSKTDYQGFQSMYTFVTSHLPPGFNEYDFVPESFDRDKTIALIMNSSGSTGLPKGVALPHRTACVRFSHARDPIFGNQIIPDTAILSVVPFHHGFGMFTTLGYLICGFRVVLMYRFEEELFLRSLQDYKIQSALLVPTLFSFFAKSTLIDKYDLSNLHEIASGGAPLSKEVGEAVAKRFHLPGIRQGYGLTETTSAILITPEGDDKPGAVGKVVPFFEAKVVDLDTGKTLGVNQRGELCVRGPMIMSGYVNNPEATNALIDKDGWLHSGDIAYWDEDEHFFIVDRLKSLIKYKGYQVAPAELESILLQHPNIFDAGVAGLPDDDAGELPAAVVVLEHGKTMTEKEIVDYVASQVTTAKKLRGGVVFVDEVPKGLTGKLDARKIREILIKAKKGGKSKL
Text: MLPCN Grant: 1 R21 NS059478-01 (miR-21 grant) Assay Provider: NCGC NCGC Assay Overview: Firefly (Photinus pyralis) luciferase is one of the most commonly used transcriptional reporters for a number of reasons. It is considered one of the more dynamically responsive reporters -that is, responsive to changes in reporter transcription - as it requires no post-translational modifications and is enzymatically active directly after protein synthesis (Wood, 1998). Additionally, the half-life of the luciferase protein is short relative to other reporter-gene products (Wood, 1995). Whereas reporters with long half-lives potentially allow for increased signal due to accumulation of reporter-gene product, once accumulated in the cell, dynamic changes in reporter-gene expression may be difficult to detect(Fan and Wood, 2007; Almond et al., 2004). It has been shown that wild-type P. pyralis luciferase has a half-life of approximately […] hours in mammalian cells (Thompson et al., 1991). Firefly luciferase reporter-gene assays are also generally considered one of the most sensitive assay types (Wood, 1995; Wood, 1998). Although light produced in a bioluminescence reaction is of lower intensity than that produced during fluorescence emission, this is offset by little to no background light inherent to luminescent assays. Thus the luciferase reporter can be expressed at much lower levels than fluorescent proteins while still providing robust signal. # However, it was initially observed, in 1991, by Thompson et al., that compounds that resemble the substrates of firefly luciferase (FLuc) can act as competitive inhibitors of the enzyme, and that these compounds, upon interaction with luciferase in the cell, can actually stabilize the protein and increase its half-life. Accumulated intracellular FLuc protein can be measured as an increase in luminescence signal, upon addition of detection reagents (which contain high concentrations of FLuc substrates) commonly used in high-throughput screening. In cell-based reporter gene assays that use FLuc as the reporter gene to quantitate the potential influence of a given compound against the target biology, this apparent increase in luminescence can mistakenly be interpreted as identification of a compound that is active against the target of interest. This is the case for the miR-21 FLuc reporter gene assay used to identify inhibitors of the miR-21 pathway (PubChem AID 2289) - compounds of interest will inhibit miR-21 biogenesis/expression or activity, and are identified by causing an increase in luminescence, due to increased FLuc translation. However, FLuc inhibitory compounds that stabilize the FLuc protein will give an identical read-out, making it difficult to distinguish compounds that are active against the target from those active against FLuc. Previous profiling work to determine the prevalence of compounds that affect FLuc enzymatic activity (PubChem AID 411) identified that ~3% of the MLSMR library (then at ~72K) inhibited FLuc. […] Since the MLSMR had grown to ~350K compounds, and since it was expected that a significant percentage of compounds found active in the miR-21 FLuc assay would be FLuc inhibitors, the library was screened for activity against FLuc using a biochemical assay of purified FLuc and KM concentrations of FLuc substrates (D-luciferin and ATP).
NCGC Assay Protocol Summary: Reagents: 50mM Tris acetate, pH 7.5; 10mM Mg acetate; 10uM D-luciferin (Sigma #L9504); 10uM ATP; 0.01% Tween-20; 0.05% BSA; 10nM P. pyralis luciferase (Sigma #L9506) Control compounds used were two known firefly luciferase inhibitors (compounds (2) and (5) in Auld et al., 2010), and DMSO. […]

SMILES | activity change, negative = inhibition | Potency
COc1ccc(C(C#N)Nc2ccccc2C)cc1 (configuration not stated) | -19% | 
Cc1cc(C)c2c(=O)[nH]c(SCC(=O)Nc3ccc(Br)cc3)nc2n1 | -9.23% | 
COc1ccc(CCNS(=O)(=O)c2cc(-c3cc(C)no3)ccc2C)cc1OC | -2.49% | 
O=S(=O)(c1cccc(S(=O)(=O)N2CCC(n3nnc4ccccc43)CC2)c1)N1CCCCC1 | 0.624% | 
O=c1oc2ccccc2cc1-c1csc(Nc2ccc(O)cc2)n1 |  | 5.36 µM (active)
Cc1cnc(NC(=O)CSc2nnc(C)s2)s1 | 1.36% | 
CC1CCCC(C)N1C(=O)CN1CCN(c2nc(-c3ccc(F)cc3)cs2)CC1 (configuration not stated) | -6.06% | 
O=C(NCc1ccccc1CN1CCCC1)C1CCN(S(=O)(=O)c2ccc(Cl)cc2)CC1 | -0.436% | 
CC(NS(=O)(=O)c1ccc(OCC(=O)N2CCCC2)cc1)c1ccccc1 (configuration not stated) | 2.33% | 
O=C(CNS(=O)(=O)c1ccc2ccccc2c1)Nc1ccc(F)c(F)c1F | -0.997% | 
O=S(=O)(c1ccc(Br)cc1)c1nnn2c1nc(N1CCOCC1)c1sccc12 | 4.66% | 
CSc1ncc(C(=O)NCc2ccccc2Cl)c(C(F)(F)F)n1 | 1.14% | 
Cc1ccc(-c2cc(C(=O)N3CCc4ccccc4C3)no2)cc1 |  | 23.9 µM (active)
CSc1nccc(NC(=O)c2ccc(C(C)(C)C)cc2)n1 |  | 1.9 µM (active)
COc1ccc(NC(=S)SC)cc1OC | -3.07% | 
COc1cc(C(=O)OC2CCOC2=O)c([N+](=O)[O-])cc1OC (configuration not stated) | 0.894% | 
CCCC12CN3CC(C)(CN(C1)C3c1ccccc1Cl)C2=O (configuration not stated) | -2.81% | 
CCOC(=O)c1cnc(SCc2nc(N)nc(Nc3ccc(OC)cc3)n2)nc1N |  | 19 µM (active)
Cc1ccc(-c2csc(NC(=O)C3=COCCO3)n2)cc1C |  | 6.75 µM (active)
CCC(=O)N1CCc2cc(Br)cc(S(=O)(=O)Nc3ccc(C)cc3C)c21 | -2.76% | 
N#Cc1ccccc1Sc1ccccc1C(=O)OCC(=O)NC1CCCCC1 | 0.881% | 
O=C1C=C(c2cccc(Br)c2)C[C@@H](c2ccc(F)cc2)C1 | 2.31% | 
CC(C)c1csc(CN2CCC(CO)(Cc3ccccc3)CC2)n1 |  | 6.75 µM (active)
Cc1ccc(C)c(OCc2cc(C(=O)N3CCN(c4cnccn4)CC3)no2)c1 | -7.42% | 
Cc1ccccc1Nc1nc(N)nc(CSc2ccccc2)n1 |  | 2.13 µM (active)
Cc1cccc(C(=O)NCCc2nc3ccccc3n2Cc2ccccc2Cl)c1 | -4.32% | 

SMILES | activity change, negative = inhibition | Potency
COc1ccc(-c2[nH]c3c(c2-c2c(-n4cccc4)n(C)c(=O)n(C)c2=O)c(=O)n(C)c(=O)n3C)cc1 | -0.923% | 
O=C(COC(=O)c1n[nH]c2ccccc12)NCc1ccccc1 | -11.5% | 
COc1cc(CNCCSc2nnnn2C)ccc1OCc1c(F)cccc1Cl | 3.54% | 
COc1ccccc1N1CC(C(=O)NCCN2C(=O)S/C(=C\c3cccnc3)C2=O)CC1=O (configuration not stated) | -1.81% | 
CC(C)(C)c1nnc(N/N=C/c2ccc(O)cc2)n(N)c1=O |  | 13.5 µM (active)
CC1(C)O[C@@H]2[C@H](O1)[C@@H](CO)O[C@H]2n1c(N2CCCCC2)nc2c(N)ncnc21 | -1.84% | 
O=C(Nc1ncccc1O)c1ccc(S(=O)(=O)N2CCCC2)cc1 | -1.32% | 
O=C(CSc1nnc(-c2ccncc2)o1)NCc1ccc(Cl)cc1 | 3.75% | 
COCCCNC(=S)N(CCN(C)C)Cc1cc2cc3c(cc2[nH]c1=O)OCCO3 | -3.26% | 
COc1ccc(CCNC(=O)c2ccccc2OCc2ccccc2)cc1 | -12.9% | 
CCc1cc2c(cc3c(=O)n(CC(=O)N4CCN(c5cc(Cl)ccc5C)CC4)ncn32)s1 | -1.68% | 
COc1ccc(NC(=O)CSc2nccn2C2CCCC2)cc1OC | -9.33% | 
COc1ccc(C(F)(F)F)cc1NC(=O)c1sc2nc(-c3cccs3)ccc2c1N | -1.38% | 
COc1cccc(N2CCN(S(=O)(=O)c3cc(Br)cc4c3N(C(=O)C3CC3)CC4)CC2)c1 | 0.1% | 
COc1ccc2sc(-c3ccc(N(C)C)cc3)c(C#CCO)c2c1 |  | 8.49 µM (active)
CC(=O)Nc1ccc(-c2nc3ccccc3o2)cc1 |  | 3.01 µM (active)
O=C(NCC1CCCO1)c1cc2c([nH]c3ccccc32)c(-c2ccc(F)cc2)n1 (configuration not stated) | 2.88% | 
COC(=O)c1cc(NC(=O)c2ccco2)ccc1N1CCOCC1 | -2.45% | 
O=C(CCc1ccccc1)Nc1cccc(-c2nnc(-c3ccco3)o2)c1 | -2.35% | 
CCOC(=O)c1ccc(NC(=O)CSc2nc3c([nH]c4ccccc43)c(=O)n2C)cc1 | 2.26% | 
N=c1c2c(-c3ccccc3)c(-c3ccccc3)n(Cc3ccccc3)c2ncn1CCCO | 0.125% | 
Cn1c(=O)c2c(-c3ccccc3Br)n(Cc3ccccc3)cc2n(C)c1=O | 0.343% | 
COc1ccc(NC(=O)CCC(=O)Nc2cc(OC)c(NC(=O)c3ccco3)cc2OC)c(OC)c1 | -0.211% | 
Cn1c(=O)cc(OCC(=O)N2CCN(c3ccccc3)CC2)c2ccccc21 | 1.2% | 
COc1ccc(C)cc1NC(=O)CCc1c(C)nn(-c2ccc(N3CCOCC3)nn2)c1C | -14.2% | 
COc1ccc(-c2csc(Cc3nc(O)cs3)n2)cc1 |  | 2.69 µM (active)
